The text below walks through data of PubChem BioAssay AID1813 (Broad Institute, 2009).

Screen size: about 300,000 compounds; about 2,500 (0.83%) were called active. What follows is part of a selection rich in actives, with near analogues and random picks from the rest. A number with no mark means an inactive call. Rule as the data show it: active = inhibition above about 60%; inconclusive = no clear call, values can overlap the other calls; inactive = below that.

The nature of the assay: MLPCN primary screen, SNCA 5' untranslated region (AID 1813).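 Also: H4 neuroglioblastoma cells stably carrying SNCA 5'UTR luciferase fusion; 0% = DMSO wells and 100% = positive control.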 Particulars: alpha-synuclein 5'UTR reporter, inhibitor activity; hits give high values; tested at 7.5 µM.
What is called inhibition is the drop in the measured response relative to a control, in per cent. With `COc1ccc(NC(=O)c2cccc3c2C(=O)N(CC2CCCO2)C3)cc1OC` (centres undefined), the inhibition was 32.1%.

Turning to `CC(C)S(=O)(=O)c1csc(NC(=O)Nc2ccc(Cl)cc2)c1Cl`, the inhibition was -49.4%.

`CN(C)c1nc(N)nc(CSc2nnnn2-c2cccc3ccccc23)n1`: the inhibition was 68.9% (active).

`CCC(=O)Nc1ccc2nc(C)n(Cc3ccccc3Cl)c(=O)c2c1`: the inhibition is 11.1%.

Consider `C/C(CC(=O)Nc1ccc(N(C)C)cc1)=N\NC(=O)c1ccccc1F`, for which the inhibition was -40.2%.

Take `CCCCn1c(CCCNC(=O)CC)nc2ccccc21`: the inhibition was -5.46%.

On to `CCOC(=O)N1CCN(C(=O)C(=O)Nc2sc3c(c2C#N)CC(C)(C)OC3)CC1`, for which the inhibition is -17.6%.

With `C/C(=N\NC(=O)Cc1ccc(Br)cc1)c1cccnc1`, the inhibition is 30.5%.

`COc1ccc(S(=O)(=O)N(C)CC(=O)NCCCN2CCOCC2)cc1Cl`: the inhibition was 6.18%.

On to `COc1ccccc1C1C2=C(COC2=O)Nc2cc3c(cc21)OCO3` (centres undefined), for which the inhibition was 98.1% (active).

With `Cc1csc(NC(=O)c2ccc(C)s2)n1`, the inhibition was -174%.

Take `Cc1ccccc1/[N+]([O-])=C/c1ccncc1`: the inhibition was 5.11%.

Turning to `CN(C)CCNC(=O)c1[nH]nc2c1CCc1ccccc1-2`, the inhibition was -73.6%.

For `CCOc1cc(/C=C2\SC(N3CCCC(C)C3)=NC2=O)ccc1O` (centres undefined), the inhibition is -40.1%.

Consider `O=C(COC(=O)c1ccc(Cl)nc1)NCc1ccc2c(c1)OCO2`, for which the inhibition was 17.3%.

For the compound `COc1ccc(NC(=O)CN(C)C(=O)Cc2coc3cc(C)c(C)cc23)cc1`, the inhibition is 6.29%.

`O=C(C[n+]1ccc2c(c1)nnn2-c1ccccc1)c1ccc(Cl)cc1`: the inhibition was 9.87%.

On to `CCOc1cccc(/C=C/c2ccc3ccccc3n2)c1OC(C)=O`, for which the inhibition is 49.2%.

For the compound `COc1ccc2c(c1)cc1n2CCN=C1NN`, the inhibition was -27.8%.

As for `COc1cc(SC)ccc1C(=O)Nc1nc(C)cs1`, the inhibition was 96.2% (active).

Take `COc1ccc2nc(N3CCCC(O)C3)c(C#N)cc2c1` (centres undefined): the inhibition was -114%.

As to `COc1ccc(C(=O)CC(=O)C(=O)Nc2cc([N+](=O)[O-])ccc2OC)cc1`, the inhibition is -25.8%.

On to `COC(=O)Cc1csc(/N=C/c2c(O)n(-c3cccc(C(F)(F)F)c3)c(=O)c3ccccc23)n1`, for which the inhibition was 81.8% (active).

`COc1cccc(/C=N/NC(=O)c2[nH]nc3c2CCc2ccccc2-3)c1O`: the inhibition is 76.4% (active).

`CCC1CO/C(=C(\C(=C(Cl)Cl)N2CCOCC2)[N+](=O)[O-])N1` (centres undefined): the inhibition is -4.02%.

On to `COc1ccc(-n2nnnc2SCc2nc(N)nc(N3CCOCC3)n2)cc1`, for which the inhibition is 13.4%.

Turning to `Cc1ccc2sc(N(CCN(C)C)C(=O)/C=C/c3cccs3)nc2c1C`, the inhibition was -3.93%.

With `O=C(NCC(=O)N(c1ccccc1)C(C(=O)NCC1CCCO1)c1ccccc1)c1cccs1` (centres undefined), the inhibition is 15.4%.

Take `Cc1cccc(-c2nc(Nc3ccc(O)cc3)c3ccccc3n2)c1`: the inhibition is 2.9%.

Consider `O=C1[C@H]2[C@@H](c3ccc(F)cc3)N3C(=O)N(c4ccc(C(F)(F)F)cc4)C(=O)[C@@]3(Cc3ccccc3)[C@H]2C(=O)N1C1CCCCC1`, for which the inhibition is -4.59%.

For the compound `O=C(O)C1CCN(C(=O)c2cc(F)cc3c2OCOC3)CC1`, the inhibition was 19.4%.

With `O=C(NCc1cccnc1)C12CC3CC(CC(C3)C1)C2`, the inhibition is 16.2%.

On to `CN(NC(=O)c1ccccc1)c1nc2ccccc2nc1C(F)(F)F`, for which the inhibition is -26.7%.

With `CC(=O)N1C(C)c2ccccc2C(C)(C)CC12CCCCC2` (centres undefined), the inhibition was -9.23%.

On to `CCC(C(=O)OC)n1cnc2c(oc3ccccc32)c1=O` (centres undefined), for which the inhibition is 16.1%.

For the compound `Cc1ccc(-c2nc(-c3ccncc3)no2)c(C)c1`, the inhibition was -108%.

As for `Cc1ccc2nc(-c3ccncc3)cc(C(=O)Nc3ccncc3)c2c1`, the inhibition is 5.38%.

In the case of `O=C1C(=O)N(CCCO)C(c2ccccc2)/C1=C(\O)c1ccc(Br)cc1` (centres undefined), the inhibition was 4.06%.

For the compound `CCCCOc1ccc(C(=O)NN2CCN(C)CC2)cc1`, the inhibition was 1.5%.

With `COc1ccc(CCn2c(=N)c(C(=O)NCC3CCCO3)cc3c(=O)n4cccc(C)c4nc32)cc1OC` (centres undefined), the inhibition is -9.36%.

As for `Cc1oc2c(c1C(=O)N1CCOCC1)C(=O)c1ccccc1C2=O`, the inhibition was 101% (active).

For `CCOC(=O)c1c(C)[nH]c2c1-c1ccccc1C(=O)C2=O`, the inhibition was 99.5% (active).

Take `C/C=C/c1ccc(OCC(=O)OCC(=O)Nc2c(C)nn(-c3ccccc3)c2C)c(OC)c1`: the inhibition was 3.02%.

On to `OCCCNc1nccc(-c2cc(Nc3cccc(Cl)c3)ncn2)n1`, for which the inhibition was 73.3% (active).

On to `COc1ccccc1OC(C)C(=O)Nc1ccc(S(=O)(=O)Nc2nccs2)cc1` (centres undefined), for which the inhibition was 8.93%.

Consider `CC(C)(C)NC(=O)NC(=O)CN1CCC(Cc2ccccc2)CC1`, for which the inhibition was 17.3%.

`O=C(Nc1ccc(NC(=O)c2ccccc2F)cc1)c1ccccc1F`: the inhibition was -42.3%.

With `CSc1nnc(NC(=O)c2nc(S(=O)(=O)Cc3ccc(C)cc3)ncc2Cl)s1`, the inhibition is -15.6%.

In the case of `O=[N+]([O-])c1ccc2[nH]c3c(c2c1)CCCC3O` (centres undefined), the inhibition was 10.7%.

Regarding `COc1ccc(/C=C/C(=O)Nc2cccnc2)cc1OC`, the inhibition is -72.4%.

For the compound `CN(CC(=O)Nc1c(Cl)cccc1Cl)C(=O)c1ccncc1`, the inhibition is 8.69%.

Take `C/C(=N\Nc1nc2ccccc2[nH]1)c1cccs1`: the inhibition is -116%.

Consider `CCCCN(C)CCC(=O)Nc1ccc(Cl)cc1`, for which the inhibition was -18.3%.

On to `CC(C)(C)C(=O)Nc1ccc(C(=O)N/N=C/c2ccccc2OC(=O)c2ccc(Cl)cc2Cl)cc1`, for which the inhibition is 65.2% (active).

Regarding `Oc1ccc2ccccc2c1N=Nc1nccs1`, the inhibition was 87.4% (active).

On to `Cc1ccc2nc(-c3ccncc3)cc(C(=O)Nc3ccc(OC(F)F)cc3)c2c1`, for which the inhibition was 67.6% (active).

For `Cc1ccc2nc(-c3ccc(Br)cc3)cn2c1`, the inhibition is 63.2% (active).

Consider `Cc1cccn2c(=O)c3cc(C(=O)NCC4CCCO4)c(=N)n(Cc4ccc(F)cc4)c3nc12` (centres undefined), for which the inhibition was 9.52%.

As for `Cc1nc2ccccn2c1C(=O)NN=C1CCN(C)CC1`, the inhibition was 18%.

For the compound `Cc1cccc2cc3c(N)c(C(=O)N4CCCc5ccccc54)sc3nc12`, the inhibition is 85.2% (active).

On to `CC(=O)c1ccc(S(=O)(=O)N2CCN(C(=O)/C=C/c3ccc4ccccc4n3)CC2)cc1`, for which the inhibition was 62.4% (active).

For `CCOC(=O)C(C)n1cnc2c(nnn2-c2cccc(OC)c2)c1=O` (centres undefined), the inhibition was -35.8%.

For the compound `CN(C)CCCN(C(=O)c1ccc(S(=O)(=O)N2CCCCCC2)cc1)c1nc2ccc(Br)cc2s1`, the inhibition is 75.3% (active).

In the case of `COc1ccc(Nc2ccc([N+](=O)[O-])cn2)cn1`, the inhibition is 8.18%.

With `COc1cc(NC(=O)C2=C(C)OCCS2)c(Cl)cc1C(=O)NCCN1CCN(C)CC1`, the inhibition was -14%.

Regarding `CC(C)CCn1c(=O)c2c(nc3n2CCCN3Cc2ccccc2)n(C)c1=O`, the inhibition is 23.1%.

With `CC(C)CC[n+]1ccn(C2=C([O-])c3ccccc3C(=O)/C2=N\S(=O)(=O)c2ccccc2)c1`, the inhibition was -27.8%.

As for `CCCCCN(C(=O)NC(=O)Nc1ccccc1C)S(C)(=O)=O`, the inhibition was -36.2%.

As to `CC(Sc1nnc(COc2ccccc2)n1-c1ccccc1)C(=O)O` (centres undefined), the inhibition was -1.97%.

Take `CCN(CC)CCNCc1ccc(OCc2ccc(Cl)nc2)c(OC)c1`: the inhibition was -27.5%.

On to `S=C(c1ccccc1)N1CCCC1`, for which the inhibition is 4.96%.

In the case of `CCOc1ccccc1NC(=O)Cn1nnc(C(=O)NCc2cccs2)c1N`, the inhibition is 84.9% (active).

As for `COc1cc2c(cc1OC)C(c1ccncc1)CC(=O)N2` (centres undefined), the inhibition is 21.6%.

For the compound `O=S(=O)(c1ccc(-c2ccccc2)cc1)N1CCCC1`, the inhibition is 1.66%.

With `CCOc1ccc(C(C(=O)NC2CCCC2)N(C(=O)c2snc(C(N)=O)c2N)C2CCCC2)cc1` (centres undefined), the inhibition was 1.96%.

`CC[C@]1(O)CC2CN(CCc3c([nH]c4ccccc34)[C@@](C(=O)OC)(c3cc4c(cc3OC)N(C=O)[C@H]3[C@@](O)(C(=O)OC)[C@H](OC(C)=O)[C@]5(CC)C=CCN6CC[C@]43[C@@H]65)C2)C1` (some centres undefined): the inhibition was 102% (active).

For `O=C1CCC([N+](=O)[O-])C(c2ccccc2Br)N1` (centres undefined), the inhibition is 0.315%.

Regarding `Nc1nonc1-n1nnc(C(=O)N/N=C/c2c[nH]c3ccccc23)c1-c1ccccc1`, the inhibition was 1.28%.

For `COCCN1C(=O)C(=O)/C(=C(/O)c2ccc(S(=O)(=O)N3CCOCC3)cc2)C1c1ccc(OC)c(OC)c1` (centres undefined), the inhibition was 0.0342%.

For `O=C1CCCc2c1[nH]c1ccc(Br)cc21`, the inhibition was 89% (active).

Consider `CC(C)C(NS(=O)(=O)c1cccs1)C(=O)Nc1nc(C(C)(C)C)cs1` (centres undefined), for which the inhibition was 24.5%.

As to `CCO[C@H]1OC(C(=O)N2CCN(Cc3ccccc3)CC2)=C[C@@H](c2cn(C(C)=O)c3ccccc23)[C@@H]1CCCO`, the inhibition was 14.2%.

In the case of `Cc1nc(N2CCCCC2)sc1C=O`, the inhibition was 10.9%.

`Cc1ccc(CN2CCNC(=O)C2CC(=O)NCc2csc(C(C)C)n2)cc1` (centres undefined): the inhibition is 9.72%.

Consider `C=CCNC(=S)NNc1ncnc2sc3c(c12)CC(C)(C)OC3`, for which the inhibition was 5.75%.

`COc1ccc(S(=O)(=O)Nc2ccc3c(c2)OCO3)cc1Cl`: the inhibition is -17.5%.

Regarding `Cc1nnc(N/N=C/c2ccccn2)[nH]c1=O`, the inhibition was 117% (active).

`CCN(C(=O)c1cc([N+](=O)[O-])ccc1NCc1cccnc1)c1ccccc1`: the inhibition was 14.1%.

`O=C(NCCN1CCOCC1)c1ccc(/C=C2\Sc3ccccc3N(Cc3ccc(F)cc3)C2=O)cc1`: the inhibition was 14%.

`Cc1ccc2nc(-c3ccncc3)cc(C(=O)Nc3ccc4c(c3)OCCO4)c2c1`: the inhibition was 47.2%.

Consider `CC12CN3CCN(CC(C3)/C1=N\NC(=O)c1ccccc1N)C2`, for which the inhibition was -83.3%.

Turning to `Cc1ccc(-n2c(O)c(C=Nc3ccc(S(=O)(=O)Nc4ncccn4)cc3)c3ccccc3c2=O)cc1C`, the inhibition is 13.1%.

For `Cc1c(Cl)c([N+](=O)[O-])nn1CCCC(=O)Nc1cc(Cl)ccc1Cl`, the inhibition was 12.6%.

`Cc1ccc(NC(=O)CCC(=O)c2ccc(Br)cc2)cc1`: the inhibition is 1.65%.

`CC1CC(C)CN(C(=O)C2CC(=O)N(c3ccc(F)cc3)C2)C1` (centres undefined): the inhibition was 10.4%.

As to `CCNS(=O)(=O)c1ccc(NC(=O)c2cncc(Br)c2)cc1`, the inhibition was 8.56%.

On to `Cc1ccc(/C=C2\SC(=S)N(CCC(=O)Nc3ccc(O)cc3)C2=O)cc1`, for which the inhibition is 0.184%.

As for `COc1ccc(NS(=O)(=O)c2cc3c(cc2C)N(C(C)=O)CCO3)cc1`, the inhibition is 11.8%.

`COC(=O)Cc1[nH]n(-c2nc3ccccc3s2)c(=O)c1C(C)=Nc1ccc(OC)cc1`: the inhibition is 68.9% (active).

For the compound `COC(=O)c1c(NC(=O)c2ccc(S(=O)(=O)N3CCOCC3)cc2)sc2c1CCN(C(C)C)C2`, the inhibition was -85.3%.

`CCOC(=O)c1c(C)[nH]c(C)c1S(=O)(=O)NCCCc1ccco1`: the inhibition was 0.398%.

With `CCOc1cc(/C=N/NC(=O)CN2CCCCC2)ccc1O`, the inhibition is 1.96%.

`Cc1ccc(NC(=O)Cn2nnc(C(=O)NCc3ccco3)c2N)c(C)c1`: the inhibition was -2.22%.

For the compound `Cc1cc(C)n(-c2c(F)c(F)c(COC(=O)c3ccccc3)c(F)c2F)n1`, the inhibition was 6.91%.
